The list is not random: actives were taken first. Their share in the collection is about 11%.
ALDH1A1 block = qHTS Assay for Inhibitors of Aldehyde Dehydrogenase 1 (ALDH1A1); Aldehyde dehydrogenase 1A1 (Homo sapiens), P00352; Purified ALDH1A1, NADH fluorescence, propionaldehyde substrate; Potency, µM (series often up to 75.3 µM), actives largely listed as inhibitors; 7.3% of 220,000 active; AID 1030, 2008
Target sequence (P00352 whole entry, looked up): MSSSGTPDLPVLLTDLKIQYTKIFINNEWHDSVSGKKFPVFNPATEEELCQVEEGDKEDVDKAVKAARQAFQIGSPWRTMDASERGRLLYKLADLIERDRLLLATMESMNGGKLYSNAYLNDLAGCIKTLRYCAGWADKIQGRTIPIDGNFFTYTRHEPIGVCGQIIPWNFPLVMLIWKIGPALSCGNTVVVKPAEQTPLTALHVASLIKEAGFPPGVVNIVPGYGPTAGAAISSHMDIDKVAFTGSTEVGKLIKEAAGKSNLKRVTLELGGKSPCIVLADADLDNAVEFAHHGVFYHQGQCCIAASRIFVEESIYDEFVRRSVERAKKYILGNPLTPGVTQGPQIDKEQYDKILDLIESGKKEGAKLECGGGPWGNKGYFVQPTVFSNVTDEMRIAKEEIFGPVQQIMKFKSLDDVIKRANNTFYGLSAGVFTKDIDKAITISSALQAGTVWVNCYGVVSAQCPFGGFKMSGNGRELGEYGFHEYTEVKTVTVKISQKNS
PNC inhibitor = High Content Assay for Compounds that inhibit the Assembly of the Perinucleolar Compartment; activity change (PNC), negative = inhibition, % at 10 µM; AID 2417, 2010; PC3M PTB-GFP, PNC prevalence imaging, 16 h; stronger effect = lower value; 3.1% of 140,000 active;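 active = readout at or below -70, meaning at least 70% loss of cells showing the perinucleolar compartment, a nuclear body marking cancer cells; inconclusive = readout between -30 and a set limit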
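Compounds are pinned in duplicate onto adhered PC3M cells stably expressing GFP-tagged PTB and incubated 16 h at 37 C. Cells are then fixed, nuclei stained with Hoechst, and PNC-positive cells counted.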
HPGD block = qHTS Assay for Inhibitors of HPGD (15-Hydroxyprostaglandin Dehydrogenase). 15-hydroxyprostaglandin dehydrogenase [NAD(+)] (Homo sapiens), P15428. purified HPGD, NADH fluorescence kinetic, PGE2 substrate. Potency, µM, most hits filed as inhibitors. 4.3% of 150,000 active. AID 894, 2007
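NADH formation kinetics: reaction with 30 uM PGE2 and 1 mM NAD+ (final), 20 nM enzyme, Tris-HCl pH 8 with Tween 20, after 15 min compound preincubation at room temperature. Fluorescence change, last versus first of five reads.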
Numbers stand for hits; 0 = inactive; ? = inconclusive; - = no result shown; [ ] = dose if it differs, or a comment. Unless noted, calls come from the whole dose curve; as a rule, active = well fitted inhibition curve with a large enough effect (not every such curve was filed as active); inconclusive = small, poorly fitted or top-dose-only effect, or another doubt; inactive = no such curve, though single readings can be large or run the other way.

SMILES	ALDH1A1 block	PNC inhibitor	HPGD block
CCCc1nc2sc3c(=O)[nH]cnc3c2c2c1CCCC2	0	-	-
CCc1cc2c(=O)c(-c3nc4ccccc4n3C)c(C(C)C)oc2c(CN2CCN(C)CC2)c1O	?	-104	?
O=C(NNC(=O)C1CCN(Cc2ccc(F)cc2Cl)CC1)Nc1ccc([N+](=O)[O-])cc1	0	-	-
CCn1ccnc1C(O)c1ccccc1OC (centres undefined)	0	0	0
O=C(CSc1ccc(-c2ccccn2)nn1)c1ccc([N+](=O)[O-])cc1	1µM	-	-
Cc1ccccc1-c1nn(-c2ccc(F)cc2F)cc1CNCCCN(C)C	0	-	-
O=C(CCSCc1ccccc1Cl)N1CCN(c2ccccn2)CC1	?	0	0
CN(C)S(=O)(=O)c1ccc(NC(=O)CN2CCCc3ccccc32)cc1	18µM	-	-
COc1ccc(C2C(C(=O)N3CCOCC3)CCC(=O)N2c2cc(OC)c(OC)c(OC)c2)cc1 (centres undefined)	0	?	0
Cc1cc(C(F)(F)F)nn1CC(=O)NNC(=S)Nc1ccc(Cl)cc1	?	0	0
CCN(CC)S(=O)(=O)c1ccc(O)c(NS(=O)(=O)c2ccccc2F)c1	12.6µM	0	25.1µM
Cc1nonc1C(=O)N/N=C/c1ccc(O)cc1O	0	-	-
Cc1ccc(S(=O)(=O)/N=C(/c2ccccc2)N2CCOCC2)cc1	0	-	-
N#Cc1c(-c2ccccc2)c(-c2ccccc2)nn(CC(=O)NNC(=O)Nc2ccc(Cl)c(Cl)c2)c1=O	0	0	0
CC(C)(C)c1cc(OC(=O)c2ccccc2F)ccc1O	0	-	-
CCOC(=O)C1CCN(C(=O)Nc2ccc(NC(=O)C3CCN(C(=O)OCC)CC3)cc2)CC1	0	0	0
COc1ccccc1Nc1nc(N)nc(CN2CC(C)CC(C)C2)n1 (centres undefined)	0	-	-
Cc1ccc(C(=O)N2CCN(S(=O)(=O)c3ccccc3[N+](=O)[O-])CC2)o1	0	-	-
Cc1ccc(CNC(=O)CSc2c3c(nc4ccc(Cl)cc24)CCCC3)o1	8.91µM	0	0
O=C(/C=C/c1ccco1)N1CCCC(c2ccccc2)C1 (centres undefined)	10µM	-	-
COCCNC(=O)Cn1cc(C(=O)c2ccco2)c2ccccc21	0	-	-
c1ccc(NC2=NCCCCS2)cc1	0	0	0
O=C(NCc1cccs1)c1ccc([N+](=O)[O-])cc1	0	0	0
Cc1ccc(-n2c(Cl)c(Cl)nc(Cl)c2=O)cc1	0.63µM	?	2.5µM
Cc1ccc(Cc2c[nH]c(=S)s2)cc1	8.9µM	-	-
SMILES	ALDH1A1 block	PNC inhibitor	HPGD block
CCCCNCCCOc1cccc(Cl)c1Cl	0	0	0
Cc1ccc(NCc2nnc(SCC(=O)N3c4ccccc4Sc4ccccc43)o2)c(C)c1	0	0	0
FC(F)(F)c1ccc(Oc2ccc(Cl)cc2Br)nc1	0	-	-
CN(CC(=O)NCc1ccncc1)S(=O)(=O)c1ccc(Cl)cc1	0	-	-
COc1cc(C(=O)OC2CC3CCC2(C)C3(C)C)ccc1OC(C)=O (centres undefined)	0	-	-
COc1ccccc1-n1c(SCC(=O)N2CCc3ccccc32)nc2c(c1=O)SCC2	11µM	0	0
CC(=O)Nc1ccc(C2=NN(C)C(=NCc3ccccc3)SC2)cc1	2.82µM	-	-
COc1ccc(OC)c(S(=O)(=O)Nc2ccc(O)c(Sc3ncn[nH]3)c2)c1	0	0	22µM
N#Cc1c(N)n[nH]c1CCCN	0	0	0
Clc1ccc(CN2C3=NCCCN3c3ccccc32)cc1Cl	0	-	-
O=C(c1cccc(OCc2ccccc2)c1)N1CCOCC1	0	-	-
CSc1nc2sc3c(c2c(=O)n1C1CCCCC1)CCN(C)C3	0	0	0
C[C@@H]1NC(=O)[C@H](CCCN=C(N)N)NC(=O)c2cc([N+](=O)[O-])cc(I)c2OCC[C@@H](C(=O)NC(CC(=O)O)C(N)=O)NC1=O (some centres undefined)	?	0	0
Brc1ccc(-c2nnc(-c3ccccc3)c(N3CCSCC3)n2)cc1	0	0	0
O=C(c1cccc2ccccc12)N1CCN(c2ccc([N+](=O)[O-])c(N3CCOCC3)c2)CC1	10µM	0	0
S=C(c1ccccc1)N1CCN(C(=S)c2ccccc2)CC1	0	0	0
Cc1ccc(NC(=O)CN(C)C2CCCCC2)cc1Br	28.2µM	-	-
O=C(CSc1nc2c(sc3ccccc32)c(=O)n1CCc1ccccc1)NCc1ccco1	0	0	0
CC1=CC(=O)C2=C(C)C[C@H](OC(=O)Cc3ccccc3)C3[C@H](OC(=O)[C@H]3C)C12 (some centres undefined)	?	-	0
Cc1ccc(Cn2c(C(=O)NCCCN3CCOCC3)cc3sccc32)cc1	?	?	0
Cc1cc(C)n(CCCNCC(O)c2ccccc2)n1 (centres undefined)	0	0	0
CC1=NN(c2ccc(F)cc2)C(=O)C1C(c1cccc(O)c1)c1c(C)[nH]n(-c2ccc(F)cc2)c1=O (centres undefined)	8.9µM	0	18µM
Cc1cccc(N2CCN(C(=O)C(C)n3nc(C)n4c(cc5occc54)c3=O)CC2)c1C (centres undefined)	0	0	0

Screening results from PubChem BioAssay.
